RORgamma inh: ROR gamma (mouse) transcription inhibition; P51450; Drosophila S2 Gal4-RORgamma UAS-luciferase reporter, 20 h; Potency, µM (doses to about 53.6 µM), for inactives: top-dose activity change, negative = inhibition, most hits filed as inhibitors; 310,000 compounds, 5.4% hits; AID 2551; further: on the % scale 0 is the no-effect control and ±100 the full control effect; nearly all actives have a fitted effect of over 60% in size
Target sequence (P51450 whole entry, looked up, the tested form may be a part): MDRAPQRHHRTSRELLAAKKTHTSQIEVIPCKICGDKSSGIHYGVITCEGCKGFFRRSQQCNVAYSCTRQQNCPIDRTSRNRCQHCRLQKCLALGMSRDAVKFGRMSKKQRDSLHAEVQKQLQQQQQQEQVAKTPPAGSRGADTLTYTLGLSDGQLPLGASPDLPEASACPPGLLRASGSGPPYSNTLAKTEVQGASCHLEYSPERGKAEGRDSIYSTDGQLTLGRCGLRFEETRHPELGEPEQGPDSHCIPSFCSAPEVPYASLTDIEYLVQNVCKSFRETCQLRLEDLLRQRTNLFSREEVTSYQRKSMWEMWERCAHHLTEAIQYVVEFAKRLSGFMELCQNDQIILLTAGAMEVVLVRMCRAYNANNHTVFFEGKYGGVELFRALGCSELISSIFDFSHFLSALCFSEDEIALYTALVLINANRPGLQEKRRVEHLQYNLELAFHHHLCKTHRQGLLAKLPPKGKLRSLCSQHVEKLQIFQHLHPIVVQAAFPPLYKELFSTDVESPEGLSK
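Compounds are pin-transferred onto Drosophila Schneider cells expressing a copper-inducible Gal4–ROR gamma transactivation domain fusion. After 1 hr, copper sulfate is added to 700 uM final; luciferase is read 20 hr later.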
ATXN viability: cell viability loss in ATXN counter-screen; S2 cells (HEK-293 line with an ATXN2-luciferase reporter) viability, CellTiter-Fluor protease fluorescence, 24 h; Potency, µM (top dose mostly 56.7 µM), most hits filed as cytotoxic; 400,000 compounds, 0.49% hits; AID 651635; further: nearly all actives have a fitted effect of over 40% in size
TGFb inhibitor: inhibitors of TGF-b signaling | HepG2 CAGA-GFP TGF-b/SMAD3 reporter, GFP fluorescence, 18 h; TGF-beta stimulated, 500 pg/mL final | Potency, µM (highest dose often 46.1 µM), inactives show at the top dose activity, negative = inhibition, hits mostly inhibitors | 410,000 compounds, 1.2% hits; further: on the % scale 0 is the no-effect control and ±100 the full control effect; nearly all actives have a fitted effect of over 65% in size
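HEPG2 CAGA-GFP cells (1000/well, DMEM with 1% FBS) were pre-incubated 2 h at 37 degrees C, given compound by pin tool, then stimulated with TGF-beta at 500 pg/mL final for 18 h before per-cell GFP fluorescence imaging.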
HepG2 tox: kills HepG2 cells in TGF-b inhibitor counter-screen. HepG2 CAGA-GFP viability, ATP luminescence, 18 h. Potency, µM (series often up to 46.1 µM), for inactives: at the top dose activity change, negative = cytotoxicity, most hits filed as cytotoxic. 410,000 compounds, 0.76% hits
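HepG2 CAGA-GFP cells (1000/well, DMEM with 1% FBS) received compound, then TGF-beta at 500 pg/mL final, and were incubated 18 hours at 37 degrees C. Viability was read by CellTiter-Glo luminescence. Media-only wells were set as complete cell-killing and DMSO as no toxicity.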
ATXN2 expr inh: reduces ATXN2 reporter expression in HEK-293 cells; HEK-293 ATXN2-luciferase reporter, luminescence, 24 h; Potency, µM (titrated, usually from 57 µM), for inactives: top-dose activity change, negative = inhibition, most hits filed as inhibitors; 360,000 compounds, 0.72% hits; AID 1745845; further: on the % scale 0 is the no-effect control and ±100 the full control effect; nearly all actives have a fitted effect of over 55% in size
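qHTS (up to 57 uM final) was run with 24 h compound exposure of reporter cells at 37 °C. Each well was multiplexed: SteadyGlo luminescence measured ATXN2-luciferase expression after a fluorogenic Gly-Phe-AFC viability readout (25 uM final).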
VP16 counter: counter-screen for ROR gamma inhibitors: Gal4-VP16 reporter. Potency, µM (highest dose often 53.6 µM), for the others: top-dose activity, negative = inhibition, usual class: inhibitors. Drosophila S2 Gal4-VP16 UAS-luciferase, luminescence, 20 h. AID 2546. 310,000 compounds, 3.5% hits;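 further: Gal4-VP16 expression switched on by copper sulfate through the metallothionein promoter; on the % scale 0 is the no-effect control and ±100 the full control effect; nearly all actives have a fitted effect of over 50% in size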
* = called active by the depositor; i = inactive; ? = inconclusive; nt = no result shown; ! = not active in a repeat; [ ] = dose if it differs, or a comment. Only some compounds are listed: those with a hit (about 6.3% of all), similar ones and a draw of the others. The call rests on the fitted dose curve; in most records, active means well fitted curve in the direction sought with a large enough effect; inconclusive means small, poorly fitted or top-dose-only effect, or another doubt; inactive means no such curve, though single readings can be large; an effect the other way counts as inactive or inconclusive. Potency means the concentration at half of the fitted maximal effect.

SMILES | RORgamma inh | ATXN viability | TGFb inhibitor | HepG2 tox | ATXN2 expr inh | VP16 counter
CC/C(=N\NC(=O)c1ccoc1C)c1ccc(C)o1 | 5µM* | i | 0% | -13% | 18% | 10%
CCc1nc2ccccc2n1Cc1ccccc1OC | 7.1µM* | i | -8% | -14% | -14% | ?
COc1ccc(-n2c(-c3cc(-c4ccccc4)sc3N)n[nH]c2=S)cc1 | 2.5µM* | i | 13% | 7% | -28% | ?
COC(=O)CC1Oc2ccccc2-n2cc(-c3ccc(Cl)cc3)nc21 (configuration not stated) | nt | i | -7% | 3% | 6% | nt
COc1cc(/C=N/Nc2ccc(Cl)c(C(=O)O)c2)ccc1OC(=O)c1ccc(F)cc1 | -29% | i | 9% | 7% | -23% | 7%
O=C(Nc1ccc2ncccc2c1)c1cccc(Br)c1 | 25% | i | -2% | 8% | 45% | 11%
CCCc1ccc(C(=O)O/N=C(\N)c2ccccn2)cc1 | 13µM* | i | 4% | -51% | ? | 11µM*
COc1ccccc1CNc1ncncc1-c1ccc(N(C)C)cc1 | 22µM* | nt | nt | nt | nt | -22%
CCc1cccc2c(C(O)c3c[nH]c4ccccc34)c[nH]c12 (configuration not stated) | nt | nt | ? | -80% | nt | nt
Oc1ccc(Nc2nc3ccccc3nc2Nc2ccc(O)cc2)cc1 | 16µM* | ? | 11µM* | -50% | ? | ?
COc1ccccc1/C=N/NC(=O)c1ccc(Br)cc1 | 13µM* | i | -6% | -12% | 13% | -9%
O=C(NCc1ccccc1Cl)C1CCCN(C(=O)c2cnn(-c3ccccc3)c2-n2cccc2)C1 (configuration not stated) | nt | ? | ? | -8% | 0% | nt
Cc1cccc(C(=O)NC2CC3CCCC(C2)N3S(=O)(=O)c2ccccc2)c1 (configuration not stated) | -1% | i | -14% | -24% | -28% | 2%
O=C(CCN1CCN(C(=O)OCc2cc(Cl)cc(Cl)c2)CC1)c1ccc2[nH]c(=O)oc2c1 | nt | nt | nt | nt | 6% | nt
Cc1ccc(NC(=O)C(=O)NCC(c2cccnc2)N2CCN(Cc3ccccc3)CC2)cc1Cl (configuration not stated) | nt | i | 0% | 5% | -3% | nt
Cc1ccc2nc(CS)[nH]c2c1 | nt | nt | -9% | -53% | nt | nt
CC(C)(C)OC(=O)N1CCc2onc(-c3ccc(Br)cc3)c2C1=O | nt | i | -1% | -20% | 1% | nt
C/C(=N\Nc1nc(C(=O)O)cs1)c1ccccc1 | 0.63µM* | i | -5% | -18% | -8%[11.3 µM] | 5µM*
CCc1nc2ccc(C(=O)NCc3ccccc3C)cc2nc1CC | nt | nt | 29% | 5% | nt | nt
Cc1ccc(N/C(N)=N/c2nc(C)cc(N3CCCCC3)n2)c(C)c1 | -33% | ? | ? | -22% | 22µM* | ?
Cc1nc2ccccc2n1CCOc1ccccc1 | 1% | i | -21% | 1% | -10% | ?
CC(NS(=O)(=O)c1ccc(Br)cc1F)[C@H](O)c1ccccc1 (some centres not stated) | nt | i | -7% | 6% | 2% | nt
CN(CCCNC(=O)c1cc2c(Cl)nc3ccccc3c2s1)Cc1ccccc1 | ? | ? | ? | 16µM*! | ? | 11µM*
Cc1cc(C(=O)CSc2nnc(N)s2)c(C)n1Cc1cccs1 | 8.9µM* | i | 2% | -1% | ? | 11µM*
Cc1[nH]c2c(F)cccc2c1CC(=O)NCCN1Cc2ccccc2OC(C)C1 (configuration not stated) | nt | i | nt | nt | nt | nt
SMILES | RORgamma inh | ATXN viability | TGFb inhibitor | HepG2 tox | ATXN2 expr inh | VP16 counter
CCc1ccc(NC(=S)NCc2cccnc2)cc1 | -9% | i | -20% | 1% | 2% | 17%
O=C(CSc1nnc(SCc2ccc(Cl)cc2)s1)N/N=C/c1c[nH]c2ccccc12 | 11µM* | ? | ? | -64% | ? | 8.9µM*
CC(C)Cc1ccc(CN2CCCC(NC(=O)CCN3CCCCC3=O)C2)cc1 (configuration not stated) | 7% | i | 0% | 2% | -11% | 13%
Cc1ccc(S(=O)(=O)NCCSc2nnnn2-c2ccc(C(N)=O)cc2)cc1 | ? | i | -9% | -10% | 1% | -6%
COc1ccc(C(=O)Nc2ccc3ncccc3c2)cc1 | ? | i | -9% | -13% | 20µM* | ?
CN(C)c1cc[n+](CC(=O)c2ccc(-c3ccccc3)cc2)cc1 | -3% | i | ? | -28% | 2.8µM* | ?
S=c1nc(-c2ccccc2)[nH]c2ccccc12 | 0.79µM* | i | -26% | -12% | -4%[11.3 µM] | 7.1µM*
COc1cc(NC(=O)Nc2nc(C(N)Cc3ccc(C(F)(F)F)cc3)cs2)cc(OC)c1OC (configuration not stated) | nt | ? | 11µM* | -106% | ? | nt
CCSc1nnc(NC(=O)c2cccc(OCc3c(C)noc3C)c2)s1 | -45% | i | 20% | -21% | 2% | 6%
COc1ccc(NC(=O)c2cc([N+](=O)[O-])ccc2O)cc1 | 2.2µM* | ? | 11µM* | 10µM* | nt | 2.8µM*
CN(C)c1ccc(Sc2ccc3nc(N)nc(N)c3c2)cc1 | nt | ? | ? | 0.32µM* | nt | nt
Oc1[nH]c2ccccc2c1N=NC(=S)N1CCOCC1 | 0.1µM* | 3.2µM* | 7.1µM* | 3.2µM* | nt | 2.8µM*
Cc1ccc(C(=O)CC(=O)COc2ccc(Cl)cc2)cc1 | 13µM* | i | 0% | -21% | 22% | 10µM*
COc1ccc(-n2c(CNC(=O)c3c(-c4ccccc4)noc3C)nnc2SC)cc1 | nt | i | nt | nt | nt | nt
COc1ccc(O[C@H]2C=C[C@@H](c3ccccc3)O[C@H]2COC(=O)CC/C(C)=N\O[C@@H](C)c2cn([C@H]3COC[C@H]3O)nn2)cc1 | 1%[10 µM] | nt | nt | nt | nt | 5%[10 µM]
Cc1ccc(N/C(SCc2ccccc2C)=C(/C#N)C(=O)NCc2ccco2)cc1C | -29% | ? | -29% | 0% | -16% | -3%
S=C(NCc1ccccc1)N1CCN(c2cccc(Cl)c2)CC1 | ? | i | ? | -20% | -20% | -27%
O=C1NC[C@@H](CCCCN2C[C@H](Cc3ccccc3)N(Cc3ccccc3)C(=O)C2=O)N(CC2CCCCC2)C1=O | nt | i | nt | nt | 8% | nt

Bioassay records deposited in PubChem BioAssay by National Center for Advancing Translational Sciences (NCATS).
